In the library only some 7.1% were active in any assay of this set; here they are far more common.
SW480 rerep: A quantitative high throughput screen for small molecules that induce DNA re-replication in SW480 colon adenocarcinoma cells; SW480 DNA re-replication, Hoechst DNA content imaging, 48 h; AID 624297, 2012; 1.8% of 340,000 active; Potency, µM (doses to about 46.1 µM), for the others: at the top dose re-replication activation, hits mostly activators; also: potency is read from the fitted curve at half-maximal effect; % of control where 0% means no effect; nearly all actives have a fitted effect of over 55% in size
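Image-based DNA-content assay: after two days of treatment, nuclei were labelled with the DNA dye Hoechst and imaged, and hits were compounds raising the count of nuclei showing high fluorescence intensity.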
IL1B secr inh: qHTS for Inhibitors of Inflammasome Signaling: IL-1-beta AlphaLISA Primary Screen; THP-1 LPS/ATP IL-1B secretion, AlphaLISA, 16 h; stronger effect = lower value; activity change, % at 57.5 µM; 4.7% of 360,000 active; AID 743279, 2014; in the data active = activity change below about -50%; inconclusive = mostly about -30% to -49%; also: % is scaled to controls: 0 for no effect and ±100 for the full control effect
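Secreted IL-1B measured by AlphaLISA bead assay after 16 h compound exposure of THP-1 cells; compounds (final up to 57.5 uM) added 1 h before LPS (250 ng/mL) and ATP (1.25 mM) stimulation; lower signal means less secretion.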
PINK1 modulator: A Quantitative High throughput Screen to Identify Chemical Modulators of PINK1 Expression | 0.2% of 410,000 active | PINK1 immunofluorescence, high-content cytometry, 24 h | Potency, µM (highest dose often 76.6 µM), for inactives: top-dose activation (PINK1 increase), actives largely listed as activators | AID 624263, 2012; active = well fitted activation curve with a large enough effect; inconclusive = small, poorly fitted or top-dose-only effect; cell line not stated here; also: potency is read from the fitted curve at half-maximal effect; % of control where 0% means no effect; nearly all actives have a fitted effect of over 65% in size
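PINK1 protein, normally rapidly degraded, was detected by immunofluorescence after 24 hour compound treatment of a stable cell line. Titration data (5 concentrations) came from laser-scanning cytometry, with CCCP-treated wells as controls.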
MCF10A rereplic: A quantitative high throughput screen for small molecules that induce DNA re-replication in MCF 10a normal breast cells | 2.9% of 350,000 active | MCF 10A DNA re-replication, Hoechst nuclear intensity, 48 h | Potency, µM (top dose mostly 46.1 µM), for inactives: top-dose activity, positive = re-replication, usual class: activators; also: potency is read from the fitted curve at half-maximal effect; % of control where 0% means no effect; nearly all actives have a fitted effect of over 50% in size
ATXN viability: Viability Counterscreen for Primary qHTS for Inhibitors of ATXN expression | S2 cells (HEK-293 line with an ATXN2-luciferase reporter) viability, CellTiter-Fluor protease fluorescence, 24 h | Potency, µM (titrated, usually from 56.7 µM), usual class: cytotoxic | 0.49% of 400,000 active | AID 651635, 2014; also: potency is read from the fitted curve at half-maximal effect; nearly all actives have a fitted effect of over 40% in size
ATXN2 expr inh: Primary qHTS for Inhibitors of ATXN expression. HEK-293 ATXN2-luciferase reporter, luminescence, 24 h. Potency, µM (series often up to 57 µM), for the others: at the highest dose activity change, negative = inhibition, actives largely listed as inhibitors. 0.72% of 360,000 active; also: potency is read from the fitted curve at half-maximal effect; % is scaled to controls: 0 for no effect and ±100 for the full control effect; nearly all actives have a fitted effect of over 55% in size
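ATXN2-luciferase reporter cells (luciferase flanked by upstream and downstream ATXN2 gene portions) were treated 24 h at 37 °C with compounds at up to 57 uM. SteadyGlo luminescence gave expression; GF-AFC fluorescence gave viability.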
* marks the source's active call; other numbers are inactive results; i = inactive; ? = inconclusive; nt = no result shown; [ ] = another dose, or the depositor's remark. Unless noted, calls follow the shape of the dose curve; as a rule, active = well fitted curve in the direction sought with a large enough effect; inconclusive = small, poorly fitted or top-dose-only effect, or another doubt; inactive = no such curve, though single readings can be large; an effect the other way counts as inactive or inconclusive.

SMILES	SW480 rerep	IL1B secr inh	PINK1 modulator	MCF10A rereplic	ATXN viability	ATXN2 expr inh
CC(C)c1oc(=O)cc2c1[C@@H](O)[C@H]1OC(=O)[C@@]3(C)C[C@@H](O)[C@@H](O)[C@@]2(C)C13 (stereo not given in full)	?	-8	0%	5.2µM*	?	?
C=C1C(=O)O[C@H]2C[C@@H](C)[C@@H]3C=CC(=O)[C@@]3(C)C[C@H]12	?	-111*	5%	2.9µM*	?	6.3µM*
O=C1CC[C@@]2(O)C3Cc4ccc(O)c5c4C2(CCN3CC2CC2)[C@H]1O5 (stereo not given in full)	-9%	nt	nt	-4%	nt	nt
CCC(=O)OC1(c2ccccc2)CCN(C)CC1	nt	nt	nt	nt	i	-12%[116 µM]
COc1ccc(Oc2cc(NC(=O)c3nn(C)cc3[N+](=O)[O-])cc([N+](=O)[O-])c2)cc1	?	-96*	0%	2.1µM*	i	-4%
Fc1ccccc1CCNCc1cccc2ccccc12	-2%	-21	7%	?	i	-9%
COc1ccccc1CN1CCCC2(CCN(C(=O)Oc3ccccc3)CC2)C1	nt	nt	1%	nt	nt	nt
COc1ccc(C(=O)CN2CCCCC2)cc1	2%	2	-2%	-2%	i	-3%[11.3 µM]
CN1C(=O)C(=Cc2ccc(Sc3ccccc3)o2)C(=O)N(C)C1=O	-3%	-6	1%	0%	i	1%
C=CCN1C(=O)NC(=O)/C(=C/C=C/c2ccccc2)C1=O	?	?	9%	?	i	-18%
O=C(Oc1ccc([N+](=O)[O-])cc1)N1CCC(C(O)(c2ccc3c(c2)OCO3)c2ccc3c(c2)OCO3)CC1	nt	nt	nt	nt	nt	-14%
CCCOC(=O)Cc1ccc(OCC(=O)N(CC)CC)c(OC)c1	nt	nt	nt	nt	i	0%
O=C1CN2CCOC2(c2ccccc2Cl)c2cc(Cl)ccc2N1 (stereo not given)	nt	nt	nt	nt	i	5%
Nc1c(C(=O)OCC2CCCO2)c2nc3ccccc3nc2n1Cc1cccs1 (stereo not given)	9%	-29	-1%	?	i	-7%
Cc1ccc2c(c1)[C@@H]1CN(C)CC[C@H]1N2	-5%	nt	nt	2%	nt	nt
CC(C)(C)C(=O)O[C@H]1CC[C@@]2(C)C(=CC(=O)C3C2CC[C@]2(C)C(=O)[C@@H](F)CC32)C1 (stereo not given in full)	?	-77*	1%	?	?	-15%
Nc1c(C(=O)NCc2ccco2)c2nc3ccccc3nc2n1CCN1CCCCC1	-2%	-63*	-1%[38.3 µM]	-4%	i	?
C=CCN1C(=O)NC(=O)/C(=C/c2ccc(OC)c(COc3ccc(NC(C)=O)cc3)c2)C1=O	16µM*	13	7%	?	i	19%
Cc1ccc(/C=C/C(=O)C2C(=O)c3ccccc3C2=O)cc1	-7%	12	-6%[38.3 µM]	?	i	?
Cc1[nH]c2ccccc2c1C(=O)CN1CC=C(c2ccccc2)CC1	?	-10	4%	18µM*	i	-5%
O=[N+]([O-])/N=C1\NCCN1Cc1ccc(Cl)nc1	nt	nt	nt	nt	i	8%
O=C(COc1ccc(Cl)cc1)N(c1ccccc1Cl)C1CN2CCC1CC2 (stereo not given)	17%	-75*	-4%	?	i	-24%
O=C(Cn1c(=O)oc2cc(S(=O)(=O)N3CCCC3)ccc21)Nc1cccc(C(F)(F)F)c1	35%	4	1%	?	?	-9%
CCN(CC)c1ccc(N=Cc2c(O)n(Cc3ccco3)c(=O)[nH]c2=O)cc1	70%	nt	23%	26µM*	nt	-28%
CC(N)Cc1cn(Cc2ccccc2)c2ccccc12 (stereo not given)	?	-90*	3%	?	?	-26%
SMILES	SW480 rerep	IL1B secr inh	PINK1 modulator	MCF10A rereplic	ATXN viability	ATXN2 expr inh
CCOc1cc2c(cc1OCC)-n1cccc1C(c1ccc(C(C)C)cc1)NC2 (stereo not given)	?	-94*	?	18µM*	?	?
CCN(CCCl)c1cc(CN(C)C)cc(NC(=O)c2ccc(C(=O)Nc3cc(CN(C)C)cc(N(CC)CCCl)c3)cc2)c1	?	-94*	-1%	14%	nt	0.71µM*
O=C(NCCN1CCC2(CC1)C(=O)NCN2c1cccc(F)c1)c1ccc2ccccc2c1	nt	?	3%	nt	32µM*	13µM*
NC(=Nc1ccccc1)NN=Cc1c[nH]c2ccccc12	6.5µM*	-109*	1%	88%	?	-3%
CCCCCn1c(NC(=O)c2ccco2)c(C(=O)OCC)c2nc3ccccc3nc21	3.7µM*	-101*	6%	5.8µM*	i	?
Cc1ccc(-c2cc(C(F)F)n3ncc(C(=O)N4CCc5ccccc5C4)c3n2)cc1	18µM*	0	-2%	?	i	nt
C=C(C)C(Cc1c(OC)ccc(C(=O)/C=C/c2ccc(O)cc2)c1O)OO (stereo not given)	?	-70*	0%	61%	?	-32%
Cc1cc2c(cc(C(=O)N3CCC(C(=O)NC4CCCC4)CC3)n2Cc2c(F)cccc2Cl)o1	0%	18	0%	11%	?	?
COc1ccc(CCNC2CCCCCC2)cc1	3.3µM*	5	1%	16%	i	-11%
Cc1cccc(N2C(=O)NC(=O)/C(=C\c3cccn3-c3ccc(Cl)cc3)C2=O)c1	?	-90*	-2%	?	?	?
CC(C)c1ccc(NC(=O)Nc2nc(C(N)CCc3ccccc3)cs2)cc1 (stereo not given)	nt	-106*	-1%	nt	28µM*	28µM*
Cc1ccc(CNCCc2ccccc2F)cc1	-1%	-72*	0%	?	i	5%
CC1CCC(C(C)C)C(OC(=O)Cn2c(COc3ccccc3)[n+](C)c3ccccc32)C1 (stereo not given)	0%	-105*	-1%	?	25µM*	?
COC(=O)C1=C(c2ccc(OC(F)(F)F)cc2)C[C@@H]2CC[C@H]1N2C(=O)NCCOc1ccccc1	14%	?	30%	?	?	-23%
CC(C(=O)c1ccccc1)N(C)C (stereo not given)	nt	nt	nt	nt	i	10%

From PubChem BioAssay
